Common to all, as to assay: qHTS profiling for inhibitors of Plasmodium falciparum proliferation (AID 504749); also: nearly all actives have a fitted effect of over 60% in size
Common to all, as to conditions: P. falciparum in erythrocytes, SYBR Green DNA, 72 h; series mostly up to 28.7 µM
In general terms: In qHTS, concentration-response curves come from the screen itself.

The subject of test [1] is AA1029. The method, boiled down:
(§1)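 SYBR Green fluorescence (ex 485 nm, em 535 nm) reports parasite DNA after 72 h compound exposure of infected red cells at 0.3% parasitemia, 2.5% hematocrit; signal normalized to 0.29 uM artemisinin and vehicle wells.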

Test [2] concerns ATS189. In outline:
as §1

The subject of test [3] is CP185. In outline: as §1
Test [4] concerns CP191. In outline: as §1
For test [5], the system named is CP192. The method, boiled down: as §1
Test [6] deals with CP194. In outline:
as §1

For test [7], the system named is CP201. In outline:
as §1

Test [8] relates to CP211. In outline:
as §1

The subject of test [9] is CP217. The method, boiled down:
as §1

Test [10] deals with CP238. In outline:
as §1

Test [11] concerns CP247. The method, boiled down:
as §1

Test [12] has as its system CP250. In outline:
as §1

Test [13] has as its system AS120. In outline: as §1
Test [14] concerns ATS95. The method, boiled down:
as §1

Test [15] deals with C2A. The method, boiled down: as §1
Test [16] has as its system CP215. In outline: as §1
For test [17], the system named is CP237. In outline:
as §1

The test system of test [18] is CP252. In outline:
as §1

Test [19] concerns CP256. The method, boiled down:
as §1

The subject of test [20] is CP260. In outline: as §1

Results filed as inconclusive are left out. Calls of active or inactive are those of the source. Calls follow the shape of the dose curve; as a rule, active = well fitted inhibition curve with a large enough effect; inconclusive = small, poorly fitted or top-dose-only effect; inactive = flat fitted curve, though single readings scatter.
Potency is read from the fitted curve at half-maximal effect.

For `CN(C)[C@@H]1C(=O)C(C(N)=O)=C(O)[C@@]2(O)C(=O)C3=C(O)c4c(O)cccc4[C@@](C)(O)[C@H]3[C@H](O)[C@@H]12`, the Potency entry in [1], in [2], in test [3], in [4], in test [5] and in test [6] was “inactive” throughout. The Potency result in [8], in test [9], in test [10], in test [11] and in [12] was “inactive” throughout. Besides, the result in [7] was inactive.
On to `O=C(O)C(Cl)Cl`, for which the Potency result in [1], in test [13], in test [2], in test [14], in [15] and in [3] was “inactive” each time. Also, the Potency entry in test [4], in test [5], in test [6], in test [8], in [16] and in test [9] was “inactive” throughout. Moreover, the Potency result in test [17], in test [10], in [11], in [12], in test [18] and in test [19] was “inactive” throughout. Besides, the Potency entry in test [20] was “inactive”. Also, in test [7], the outcome was inactive.
As to `CCCN1CCC[C@H](c2cccc(O)c2)C1`, the Potency result in test [1], in test [13], in test [2], in test [14], in test [15] and in test [3] was “inactive” throughout. The Potency entry in test [4], in test [5], in [6], in [8], in test [16] and in [9] was “inactive” throughout. In addition, the Potency result in [10], in [12], in test [18], in [19] and in test [20] was “inactive” in each case. The compound was called inactive in [7].
Regarding `O=[N+]([O-])c1ccc([As](=O)(O)O)cc1`, the Potency in test [1] was 3.98 µM (active); in [13], 7.94 µM (active); in test [2], 7.08 µM (active); in [14] it was 11.2 µM (active); in [3], 8.91 µM (active); in [4] it was 6.31 µM (active). The Potency was 13.5 µM (active) in test [6]; 7.57 µM (active) in [8]; 7.57 µM (active) in [16]; 7.94 µM (active) in [9]; 7.94 µM (active) in test [17]; 11.2 µM (active) in test [10]. Also, the Potency is 7.08 µM (active) in test [12], 7.08 µM (active) in [18], 10 µM (active) in test [19] and 7.08 µM (active) in test [20].
For `CC(C)NC(C)Cc1ccc(I)cc1` (stereo not given), the Potency result in test [1], in test [13], in test [2], in [14], in test [15] and in test [3] was “inactive” in each case. Further, the Potency result in test [4], in test [5], in [6], in test [8], in test [9] and in test [10] was “inactive” in each case. In addition, the Potency entry in [11], in [12], in test [18], in [19] and in test [20] was “inactive” each time. For the same compound, the result in test [7] was inactive.
Consider `C=CCN1CC[C@]23CCCCC2[C@H]1Cc1ccc(O)cc13` (stereo not given in full), for which the Potency entry in [1], in test [13], in test [2], in test [14], in [15] and in [3] was “inactive” each time. The Potency result in test [4], in test [5], in test [6], in test [8], in [16] and in [9] was “inactive” throughout. Moreover, the Potency entry in test [10], in test [11], in test [12], in [18], in [19] and in [20] was “inactive” throughout. Moreover, in test [7], the compound was called inactive.
Take `CCCCCCCCCC(CC)c1ccc(S(=O)(=O)O)cc1` (stereo not given): the Potency result in test [1], in test [13], in [2], in [14], in test [15] and in test [3] was “inactive” in each case. For the same compound, the Potency result in test [4], in [5], in [6], in test [8], in test [16] and in [9] was “inactive” throughout. For the same compound, the Potency entry in test [17], in test [10], in [11], in test [12], in test [18] and in test [19] was “inactive” in each case. Moreover, in [20], the Potency entry was “inactive”. For the same compound, the call in test [7] was inactive.
For the compound `CN[C@@H]1C[C@@H](c2ccc(Cl)c(Cl)c2)c2ccccc21`, the Potency result in test [2], in test [15], in test [4], in test [5], in test [10] and in [12] was “inactive” in each case. Further, the outcome in [7] was inactive.
In the case of `NC1=NC(=O)N2CC12` (stereo not given), the Potency entry in test [2], in test [14], in test [4], in test [5], in test [16] and in test [10] was “inactive” throughout. The Potency entry in test [12] and in test [18] was “inactive” each time. In addition, the compound was called inactive in test [7]. In [20], the Potency is 10 µM (active).
Turning to `CC[N+]1(CCOC(=O)C(O)(c2ccccc2)c2ccccc2)CCCCC1`, the Potency entry in [13], in test [2], in test [14], in test [15], in [4] and in test [5] was “inactive” throughout. Also, the Potency entry in test [6], in test [8], in test [16], in test [9], in [17] and in [12] was “inactive” each time. The Potency result in test [18] and in [20] was “inactive” each time. For the same compound, the compound was classed as inactive in test [7].
With `C#CC1(O)CCC2C3CCC4=CC(=O)CCC4(C)C3CCC21C` (stereo not given), the Potency result in test [1], in test [13], in [2], in test [14], in test [15] and in test [3] was “inactive” in each case. For the same compound, the Potency result in test [4], in test [5], in [6], in test [8], in [16] and in test [9] was “inactive” in each case. Besides, the Potency result in [17], in test [10], in test [11], in [12], in test [18] and in test [19] was “inactive” in each case. Besides, the Potency entry in [20] was “inactive”. Also, the result in test [7] was inactive.
In the case of `Cc1cc(O)ccc1Cl`, the Potency entry in test [1], in test [13], in test [2], in [14], in test [15] and in test [3] was “inactive” in each case. The Potency result in test [4], in test [5], in [6], in test [8], in test [16] and in [9] was “inactive” throughout. The Potency result in test [17], in [10], in test [11], in test [12], in [18] and in test [19] was “inactive” throughout. For the same compound, in test [20], the Potency result was “inactive”. Also, the call in [7] was inactive.
In the case of `COC(C)(C)CCCC(C)C/C=C/C(C)=C/C(=O)OC(C)C` (stereo not given), the Potency result in test [14], in test [15], in [3] and in [10] was “inactive” in each case. For the same compound, the Potency in [17] is 12.6 µM (active).

The values above are taken from PubChem BioAssay (NCATS).
